In PubChem BioAssay:
The source made the active and inactive calls.

What was measured:
[1] = system: Human papillomavirus type 1a protein E7 (residues 44-93); assay: small molecules binding HPV E7 44-93 – biochemical, small-molecule microarray, residues 44-93, 635 nm fluorescence, primary screen (AID 1108); conditions: fluorescence 635 nm, higher = more signal;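 further: E7 fragment applied at 1 µg/mL in TBST for 1 h at 4 C; score combines spot fluorescence with its signal to noise ratio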
[2] = hepatitis C replication reporter changes, two-sided – Huh7 cells, luciferase reporter, HCV replication inhibitor project, primary screen (AID 1109); conditions: Huh7 HCV replicon luciferase reporter, 48 h; higher = more signal;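 further: huh7 hepatoma cells harbouring a luciferase neomycin HCV replicon reporter; luciferase luminescence as measure of HCV replicon replication; test concentration not given here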
[3] = biological target: Left-right determination factor 2 (Homo sapiens) (UniProt O00292); assay: small molecules binding LEFTY2 protein – biochemical, small-molecule microarray, 635 nm fluorescence scan, primary screen (AID 1110); conditions: higher = more signal
[4] = biological target: Calmodulin-1 (Homo sapiens) (UniProt P0DP23); assay: small molecules binding calmodulin-1 with EGTA – biochemical, small-molecule microarray, Cy5-labelled CALM1, profiling panel (AID 1111); conditions: Cy5-CALM1 binding fluorescence, higher = more signal;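 further: labelled calmodulin applied in Tris saline Tween buffer holding calcium plus EGTA and DTT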
[5] = biological target: Calmodulin-1 (Homo sapiens) (UniProt P0DP23); assay: small molecules binding Ca-loaded calmodulin-1 – biochemical, small-molecule microarray, Cy5-labelled CALM1, plus calcium, artefact control for SMM control-protein annotation, profiling panel (AID 1112); conditions: Cy5-CALM1 binding fluorescence, higher = more signal;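 further: score merges spot fluorescence with signal to noise from triplicate slides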
[6] = probe aWnt5a binding to arrayed compounds – biochemical, biotinylated probe, 635/667 nm fluorescence, primary screen (AID 1113); conditions: small-molecule microarray, higher = more signal;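 further: score merges 667 nm fluorescence intensity with signal-to-noise per printed feature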
[7] = probe aShh binding to arrayed compounds – biochemical, biotinylated probe, 635/667 nm fluorescence, primary screen (AID 1114); conditions: small-molecule microarray, higher = more signal;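 further: probe is biotin-labelled aShh protein from a stem cell growth factor screen; measures binding of labelled protein to compounds printed on the slide; score merges feature fluorescence at 667 nm with signal-to-noise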
[8] = probe aNog binding to arrayed compounds – biochemical, biotinylated probe, 635/667 nm fluorescence, primary screen (AID 1115); conditions: small-molecule microarray, higher = more signal;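 further: probe is biotinylated aNog protein used at 0.15 µg/mL for 1 h at 4 C; z-score combines 667 nm fluorescence of each spot with its signal to noise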
[9] = biological target: Torsin-1A-interacting protein 1 (Homo sapiens) (UniProt Q5JTV8); assay: compound microarray binding of lysate hLAP1 – cell lysate, small-molecule microarray, COS7 lysate, 635/667 nm fluorescence, primary screen (AID 1116); conditions: 635 nm fluorescence, higher = more signal
[10] = biological target: Alpha-bungarotoxin (Bungarus multicinctus) (UniProt P60615); assay: compounds binding labelled alpha-BTX control protein – biochemical, small-molecule microarray, Alexa647 label, 635/667 nm fluorescence, artefact control for SMM control protein annotation, profiling panel (AID 1117); conditions: alpha-BTX-A647 binding fluorescence, higher = more signal
Albumin (Bos taurus) = Albumin (Bos taurus) (UniProt P02769); assay: compounds binding labelled BSA control protein – biochemical, small-molecule microarray, Alexa647 label, 635/667 nm fluorescence, artefact control for SMM control protein annotation, profiling panel (AID 1118); conditions: BSA-A647 binding, fluorescence 635 nm, higher = more signal;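 further: score merges 667 nm emission intensity and signal-to-noise per printed compound spot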
[11] = probe aXIP binding to arrayed compounds – biochemical, NeuroSMM set, 635/667 nm fluorescence, primary screen (AID 1119); conditions: small-molecule microarray, higher = more signal, called active from +8 up or from −8 down;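 further: probe is the protein aXip251-270 applied at 1 µg/mL to compound-printed slides; binding of probe to printed compounds measured as 667 nm fluorescence plus signal to noise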
[12] = probe aNOTCH3 binding on compound microarray – biochemical, small-molecule microarray, 635/667 nm fluorescence, primary screen (AID 1120); conditions: higher = more signal;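 further: probe is a biotin-tagged antibody raised against NOTCH3 rather than NOTCH3 protein; score merges spot fluorescence near 667 nm with spot signal to noise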
[13] = probe aNOTCH2 binding on compound microarray – biochemical, small-molecule microarray, 635/667 nm fluorescence, primary screen (AID 1121); conditions: higher = more signal;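 further: score merges feature fluorescence read at 667 nm with its signal to noise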
[14] = biological target: Carbonic anhydrase 2 (Homo sapiens) (UniProt P00918); assay: compounds binding carbonic anhydrase 2 – biochemical, small-molecule microarray, Alexa647-labelled CAII, profiling panel (AID 1122); conditions: CAII-A647 binding fluorescence, higher = more signal
[15] = COS7 lysate on small-molecule microarray, probe aHis, 635 nm (AID 1123); conditions: COS7 cell lysate, fluorescence, higher = more signal;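 further: z-score combines 667nm fluorescence intensity with signal-to-noise per printed compound spot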
[16] = probe aLAP1 signal on lysate-treated microarray – cell lysate, small-molecule microarray, COS7 lysate, primary screen (AID 1124); conditions: probe aLAP1, fluorescence, higher = more signal;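 further: lysate comes from COS7 cells expressing LAP1 and is applied at 0.3 µg/mL; score merges spot fluorescence near 667 nm with signal-to-noise over triplicate slides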
Sam68 (KHDRBS1) = assay: compounds binding KHDRBS1 protein – biochemical, small-molecule microarray, 635 nm fluorescence, primary screen (AID 1125); conditions: higher = more signal;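 further: score merges 667 nm channel intensity with signal to noise over triplicate slides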
[17] = system: Chordin-like protein 2 (CHRDL2); assay: compounds binding chordin-like 2 – biochemical, small-molecule microarray, 635 nm fluorescence, primary screen (AID 1126); conditions: fluorescence 635 nm, higher = more signal;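 further: printed compound slides probed with Chrdl2 protein at 4 µg/mL for 1 h at 4 C; score merges 667 nm emission intensity with signal to noise over three replicate slides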
[18] = biological target: Concanavalin-A (Canavalia ensiformis) (UniProt P02866); assay: compounds binding concanavalin A lectin – biochemical, small-molecule microarray, Alexa647 label, 635 nm, artefact control for SMM control protein annotation, primary screen (AID 1127); conditions: ConA-A647 binding fluorescence, higher = more signal;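 further: z combines 667 nm emission intensity with signal-to-noise across three replicate slides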
Chain of Concanavalin-A (Canavalia ensiformis) (P02866 whole entry, looked up): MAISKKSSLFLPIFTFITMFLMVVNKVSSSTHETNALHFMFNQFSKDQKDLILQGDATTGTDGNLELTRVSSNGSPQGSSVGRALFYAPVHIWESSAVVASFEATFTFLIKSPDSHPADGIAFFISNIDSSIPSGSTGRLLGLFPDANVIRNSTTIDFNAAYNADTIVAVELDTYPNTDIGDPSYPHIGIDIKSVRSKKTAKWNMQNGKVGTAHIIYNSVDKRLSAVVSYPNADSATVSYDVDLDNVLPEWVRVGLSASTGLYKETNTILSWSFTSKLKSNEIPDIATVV

Chain of Alpha-bungarotoxin (Bungarus multicinctus) (P60615 whole entry, looked up): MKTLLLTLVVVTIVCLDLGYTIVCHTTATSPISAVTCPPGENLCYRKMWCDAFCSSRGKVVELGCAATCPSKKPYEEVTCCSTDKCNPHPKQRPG
Chain of Torsin-1A-interacting protein 1 (Homo sapiens) (Q5JTV8 whole entry, looked up): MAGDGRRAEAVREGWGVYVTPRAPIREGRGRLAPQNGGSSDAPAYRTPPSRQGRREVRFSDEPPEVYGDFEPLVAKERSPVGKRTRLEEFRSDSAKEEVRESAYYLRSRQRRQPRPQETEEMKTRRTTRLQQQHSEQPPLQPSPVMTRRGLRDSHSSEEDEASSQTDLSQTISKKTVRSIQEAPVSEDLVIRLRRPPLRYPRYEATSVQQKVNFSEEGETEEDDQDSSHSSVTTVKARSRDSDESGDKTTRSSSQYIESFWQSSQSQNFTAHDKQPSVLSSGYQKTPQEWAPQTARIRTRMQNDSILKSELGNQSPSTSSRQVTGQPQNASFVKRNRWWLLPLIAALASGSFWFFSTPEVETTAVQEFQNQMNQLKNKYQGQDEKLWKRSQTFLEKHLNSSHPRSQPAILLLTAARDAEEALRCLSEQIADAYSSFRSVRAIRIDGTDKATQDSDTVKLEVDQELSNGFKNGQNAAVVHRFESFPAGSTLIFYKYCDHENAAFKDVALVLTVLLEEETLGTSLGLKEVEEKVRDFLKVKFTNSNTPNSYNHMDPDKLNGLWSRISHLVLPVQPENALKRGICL
Chain of Albumin (Bos taurus) (P02769 whole entry, looked up): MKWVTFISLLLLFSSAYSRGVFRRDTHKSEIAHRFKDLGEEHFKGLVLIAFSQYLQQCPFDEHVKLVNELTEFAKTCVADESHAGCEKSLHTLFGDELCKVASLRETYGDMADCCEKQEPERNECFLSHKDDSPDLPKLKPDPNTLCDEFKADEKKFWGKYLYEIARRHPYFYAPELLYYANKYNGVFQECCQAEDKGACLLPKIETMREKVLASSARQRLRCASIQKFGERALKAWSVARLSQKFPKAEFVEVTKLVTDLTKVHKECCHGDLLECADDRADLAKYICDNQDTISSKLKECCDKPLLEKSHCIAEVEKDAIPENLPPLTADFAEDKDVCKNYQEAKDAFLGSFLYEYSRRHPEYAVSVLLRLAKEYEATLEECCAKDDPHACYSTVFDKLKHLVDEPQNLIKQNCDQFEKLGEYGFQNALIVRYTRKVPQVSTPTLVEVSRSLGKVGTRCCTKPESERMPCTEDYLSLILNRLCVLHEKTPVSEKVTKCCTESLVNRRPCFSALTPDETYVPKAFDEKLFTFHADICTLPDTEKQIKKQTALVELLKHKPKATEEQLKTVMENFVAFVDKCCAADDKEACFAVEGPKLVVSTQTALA
Chain of Left-right determination factor 2 (Homo sapiens) (O00292 whole entry, looked up): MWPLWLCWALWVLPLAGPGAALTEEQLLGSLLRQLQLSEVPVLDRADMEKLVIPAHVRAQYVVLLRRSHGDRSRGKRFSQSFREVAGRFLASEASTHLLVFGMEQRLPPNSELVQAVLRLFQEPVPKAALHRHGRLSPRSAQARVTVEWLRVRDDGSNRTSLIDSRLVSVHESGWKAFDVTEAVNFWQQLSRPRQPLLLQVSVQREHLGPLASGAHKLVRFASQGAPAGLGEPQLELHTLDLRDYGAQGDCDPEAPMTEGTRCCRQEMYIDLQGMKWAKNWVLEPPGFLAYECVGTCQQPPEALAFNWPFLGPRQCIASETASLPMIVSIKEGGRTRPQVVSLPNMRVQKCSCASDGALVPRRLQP

SMILES	composite z-score [1]	z-score [2]	composite z-score [3]	composite z-score [4]	composite z-score [5]	composite z-score [6]	composite z-score [7]	composite z-score [8]	composite z-score [9]	composite z-score [10]	composite z-score (Albumin (Bos taurus))	composite Z-score [11]	composite z-score [12]	composite z-score [13]	composite z-score [14]	composite z-score [15]	composite z-score [16]	composite z-score (Sam68 (KHDRBS1))	composite z-score [17]	composite z-score [18]
CC(C)c1ccc(NN2C(C(O)C(C)C)C=CC3C(=O)N(c4ccccc4)C(=O)C32)cc1 (stereo not given)	0.713	2.43	0.136	2.1	0.721	0.168	0.998	1.8	0.817	1.49	1.07	0.349 (inactive)	0.761	0.353	0.615	2.89	1.43	1.31	-0.256	1.2
COc1ccc(CCNC(=O)[C@@H]2c3ccccc3C(=O)N(CC34CC5CC(CC(C5)C3)C4)[C@H]2c2ccc(CO)cc2)cc1	1.29	-2.34	0.453	1.67	0.576	-0.0286	0.0381	-0.338	0.321	0.664	0.764	-0.422 (inactive)	0.0206	-0.132	0.539	1.7	-0.0344	1.22	0.23	1.11
CC(C)CNC(=O)[C@@]1(C)c2ccccc2C(=O)N(Cc2cc(F)cc(C(F)(F)F)c2)[C@H]1c1ccc(CO)cc1	1.35	-0.732	0.0867	0.0765	0.0987	-0.17	0.0639	0.341	1.98	0.884	0.621	-0.17 (inactive)	-0.0044	-0.046	0.284	1.2	0.615	1.17	0.443	0.771
CC(=O)n1cc(C(O)C2C=CC3C(=O)N(c4ccccc4)C(=O)C3N2Nc2ccccc2F)c2ccccc21 (stereo not given)	1.13	-0.159	-0.747	1.64	-0.494	-0.0566	0.0723	-0.305	0.488	0.403	0.332	0.169 (inactive)	-0.189	-0.162	0.754	1.84	0.386	0.505	-0.997	0.76
C=CC[C@]1(C(=O)NCc2ccccc2)COC(c2ccc(OCCCO)cc2)=N1	-0.298	-1.65	-1	0.388	-0.733	0.0293	0.0982	0.54	3.03	3.83	0.981	3.11 (inactive)	0.0789	0.114	0.84	2.75	1.46	-0.297	-0.623	-0.507
CC#CCO[Si](C#CCCCCCC)(C(C)C)C(C)C	-0.321	0.158	-3.37	-0.626	1.01	-0.275	-0.304	-0.417	-0.438	0.0016	-0.611	-0.244 (inactive)	-0.597	-0.192	-0.553	-0.0607	-0.529	0.204	-2.33	-2.41
CC1CC/C=C\[C@H]2OC34C=CCN(c5ccc(Cl)cc5)C(=O)[C@H]3N(CCCO)C(=O)[C@]4(C)C2C(=O)O1 (stereo not given in full)	-0.678	-1.07	-1.33	-0.484	0.456	-0.124	-0.0553	-0.0211	-1.06	-0.859	0.784	0.182 (inactive)	-0.235	-0.18	0.931	-0.42	0.569	-0.38	-1.39	-0.749
C=CCNC(=O)[C@H]1[C@@H]2C(=O)O[C@@H](c3ccccc3)[C@@H](c3ccccc3)N2[C@@H](c2ccc(O)cc2)[C@]12C(=O)Nc1ccc(C#CC3=CCCCC3)cc12	1.32	-1.83	0.71	0.887	0.571	0.163	0.951	0.587	1.11	0.491	0.135	-0.121 (inactive)	-0.119	0.23	0.416	1.52	0.573	1.11	0.62	1.12
C[C@H]1C2[C@H](Cc3ccccc3)NC(=O)[C@]23C(=O)NCC(=O)N2CCC[C@H]2C(=O)NC/C=C\C/C=C/C3[C@@H]2O[C@]12C (stereo not given in full)	-0.8	0.288	0.245	-0.549	-0.698	-0.0417	-0.2	-0.28	-0.177	-0.246	-0.674	-0.403 (inactive)	0.155	-0.176	0.718	-0.981	-0.632	-0.158	0.486	-0.351
COCCOC(=O)N1C(=O)[C@@]2(c3cc(C#CCNC(N)=O)ccc31)[C@H](C(=O)NC[C@H](O)c1ccccc1)[C@H]1C(=O)O[C@H](c3ccccc3)[C@H](c3ccccc3)N1[C@@H]2c1ccc(OCCO)cc1	1.11	0.724	0.319	0.565	0.442	-0.0459	0.13	1.09	1.47	0.41	0.472	-0.102 (inactive)	0.0018	-0.2	0.355	0.245	0.666	1.26	0.285	1.02
